The campaign covered roughly 50,000 compounds. About 800 (1.6%) showed an effect of 50% or more. Only a selection was taken, and strong results are over-represented in it overall.

Bcl-2-like protein 10 (Homo sapiens), sequence (Q9HD36 whole entry, looked up): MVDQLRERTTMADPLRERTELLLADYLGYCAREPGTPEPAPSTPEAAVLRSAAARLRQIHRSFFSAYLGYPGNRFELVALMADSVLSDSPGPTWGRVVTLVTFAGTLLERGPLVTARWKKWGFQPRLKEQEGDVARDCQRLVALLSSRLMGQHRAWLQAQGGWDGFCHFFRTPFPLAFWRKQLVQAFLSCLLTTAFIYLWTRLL

This test addresses Bcl-2-like protein 10 (Homo sapiens) (UniProt Q9HD36). Description: TR3 peptide-Bcl-B binding displacers, biochemical primary FP assay, phenotype converters (AID 1240).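 Note: 0% = Bcl-B with tracer peptide and DMSO and 100% = tracer peptide lacking Bcl-B.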 As to conditions: GST-Bcl-B / FITC-TR3 peptide fluorescence polarization; stronger effect = higher value; compound at 3.75 mg/L. A general note: Fluorescence polarisation rises when a labelled molecule tumbles more slowly, as on binding a larger partner.
`CCCOP(=O)(OCCC)C(Nc1ccc(Cl)cc1)c1ccc(Br)cc1` (stereo not given): the displacement came to 17.1%. The result for `COc1ccc(C(=O)Nc2ccc(O)c(-c3nc4cc(Cl)ccc4o3)c2)cc1` reads 40.1%; that for `CCOc1ccc(Br)cc1/C=C(\C#N)c1nc2ccc(C)cc2[nH]1`, 72.9%; that for `O=C(Nc1ccccc1[N+](=O)[O-])c1ccc2ccccc2n1`, 89.3%. For the compound `C=CCc1ccccc1OCCn1cc(/C=C2/SC(=S)NC2=O)c2ccccc21`, the displacement was 5.8%. The result for `Cc1ccc(C(=O)Nc2ccc(-c3nc4ncccc4o3)cc2)cc1C` reads 21.5%. The result for `COc1ccc(/C=C2\C=C(c3ccc(C)cc3)OC2=O)cc1[N+](=O)[O-]` reads 6.6%; that for `CCCCOc1ccc(/C=C2\SC(=S)N(CCC(=O)OC)C2=O)cc1OC`, 54.1%.

In the case of `CCOc1ccc(-c2csc(-c3cc4ccccc4oc3=O)n2)cc1`, the displacement was -2.8%. The result for `CC(=O)Nc1cccc(NS(=O)(=O)c2ccccc2)c1` reads 9.1%; that for `O=C1NC(=O)N(c2ccccc2F)C(=O)/C1=C/c1ccc(I)o1`, 34.5%. The result for `CC(C)c1nnc(NC(=O)Nc2ccc(Cl)c(Cl)c2)s1` reads 98.2%; that for `COc1ccc(N2C(=O)NC(=O)/C(=C\c3ccc(-c4ccccc4C(=O)O)o3)C2=O)cc1`, -88.8%. The result for `OC(COCc1ccc2c(c1)OCO2)CN1CCC(Cc2ccccc2)CC1` (stereo not given) reads 0.1%; that for `N#C/C(=C\c1cn(CC(=O)Nc2ccccc2)c2ccccc12)C(=O)Nc1ccccc1`, -36.7%.

Take `Cc1ccccc1NC(=O)C1CC(=O)N(c2ccccc2)C1` (stereo not given): the displacement is 6.2%. On to `COC(=O)c1cc(Cl)c(NC(=O)C(c2ccccc2)c2ccccc2)cc1OC`, for which the displacement is -16.6%. As for `O=C(C1=C(O)C(=O)N(c2nncs2)C1c1ccc(Cl)cc1)c1cccs1` (stereo not given), the figure is 125%. As for `CCc1ccc(NC(=O)CC2Nc3ccccc3NC2=O)cc1` (stereo not given), the figure is -35.7%. Turning to `COc1ccccc1OCCn1cc(/C=C2/C(=O)NC(=O)N(c3ccccc3)C2=O)c2ccccc21`, the displacement came out at 1.6%. For `O=C(C1CCCC1)N1CCN(c2ccc(F)cc2)CC1`, the displacement was determined as -0.9%. Turning to `COCCN1C(=O)/C(=C/c2ccc(O)c(OC)c2)SC1=S`, the displacement was -4.4%. The result for `O=C1/C(=C\Nc2cc(Cl)ccc2O)CCc2ccccc21` reads 85.9%. As for `CN(C)c1ccc(/C=C2\SC(N3CCN(C4=NC(=O)/C(=C\c5ccc(N(C)C)cc5)S4)CC3)=NC2=O)cc1`, the figure is -12.9%. The result for `Cc1ccc(C(=O)c2cccc(NC(=O)CC(C)C)c2)cc1C` reads 12.1%; that for `O=C1NC(=S)S/C1=C/c1ccc(Oc2ccc(C(F)(F)F)cc2[N+](=O)[O-])c(Cl)c1`, 2.8%; that for `COc1ccc(OC)c(/C=C(/C#N)C(=O)Nc2cccc(Br)c2)c1`, 100%.

For `Cc1c(-c2ccc(Cl)cc2)nc2ccccc2c1C(=O)O`, the displacement came out at -6.5%. Take `CCc1cc2c(=O)c(-c3nc4ccccc4[nH]3)coc2c(CN2CCOCC2)c1O`: the displacement turned out to be 8.5%. The result for `O=c1[nH]c(=O)n(-c2ccc(Cl)cc2)c(O)c1/C=C1/C=CC=N1` reads -46%; that for `CC1(O)c2ccccc2C(=O)N1Cc1ccccc1` (stereo not given), 12.6%. As for `CCOC(=O)C1=C(C)N=C2SCCN2C1c1ccccc1` (stereo not given), the figure is -10.4%; as for `CCOc1cc(/C=C2\SC(=Nc3cccc(Cl)c3C)NC2=O)ccc1O`, -11.7%; as for `CCOC(=O)c1ccc(NC(=O)CN(c2ccc(Oc3ccccc3)cc2)S(C)(=O)=O)cc1`, -2.7%. As for `O=C1NC(=O)N(c2ccccc2)C(=O)/C1=C\c1ccc(-c2ccccc2Cl)o1`, the figure is 42.6%; as for `COc1cc(/C=C2/SC(=S)N(C)C2=O)ccc1OCCOc1ccc([N+](=O)[O-])cc1`, 74.5%; as for `Cc1ccc(S(=O)(=O)Oc2ccc(/C=C3/SC(=S)N(C)C3=O)cc2)cc1`, -3.3%.

As for `Cc1ccc(C(=O)Nc2ccc(NC(=O)c3ccco3)c(Cl)c2)cc1C`, the displacement came out at -8.9%. For the compound `COc1ccc(N=Cc2c(O)n(-c3cc(OC)ccc3OC)c(=O)[nH]c2=O)cc1`, the displacement stood at 103%. The result for `O=C(O)CCCC(=O)OCc1ccco1` reads 31.3%; that for `CN(C)c1cccc2c(C(NS(=O)(=O)c3ccccc3)C(Cl)(Cl)Cl)ccc(N(C)C)c12` (stereo not given), 144%; that for `CCOC(=O)C1=C(C)N=c2s/c(=C/c3ccc(C)cc3)c(=O)n2C1c1ccccc1` (stereo not given), 2.5%. As for `CCOc1ccc(/C=C(/C#N)c2nc(-c3ccc(Br)cc3)cs2)c(OCC)c1`, the figure is 38.9%. The result for `COCC(=O)Nc1ccc2ccccc2c1` reads -2.7%.

Consider `N#C/C(=C\c1ccc(-c2cccc(Cl)c2)o1)c1ccc(Cl)cc1`, for which the displacement was -3.8%. Turning to `O=C(Nc1ccc(Cl)c(Cl)c1)C(c1ccccc1)c1ccccc1`, the displacement was 15.4%. With `CCOc1cccc(-c2cc(C(=O)N3CCN(C)CC3)c3ccccc3n2)c1`, the displacement came out at -5.5%.

`O=C(/C=C/c1ccc(-c2ccccc2[N+](=O)[O-])o1)Nc1cccnc1`: the displacement was 73.1%. As for `COc1ccc(-c2c(C#N)c(N)nc3c2CCCCC3)cc1OC`, the displacement was -2.3%. As for `COc1sc(SC)cc1/C=N/NC(=O)C(NC(=O)c1ccccc1)c1n[nH]c(=O)c2ccccc12` (stereo not given), the figure is -7.7%. Turning to `COc1cc(/C=c2\sc3nc4ccccc4n3c2=O)cc(Cl)c1OCc1ccccc1Cl`, the displacement came out at 2.3%. The result for `COc1cc2c(C)nc3c(c(C)nn3C)c2cc1OC` reads -1.5%; that for `C=CCNC(=O)CN(c1ccc(OC)cc1)S(C)(=O)=O`, 1.7%; that for `O=C(/C=C/c1ccc(F)cc1)c1nc2ccccc2s1`, -6%.

Take `O=C(O)CCCN1C(=O)/C(=C\c2cccc(O)c2)SC1=S`: the displacement was 0.6%. As to `Cc1ccc(Sc2ccc(/C=c3\sc4nc5ccccc5n4c3=O)o2)cc1`, the displacement is 86.8%. Consider `CCCC1=NN(c2ccc([N+](=O)[O-])cc2)C(=O)/C1=C\N(C)C`, for which the displacement was -5.5%. The result for `CC(=O)Nc1cccc(NC(=O)c2cccc(I)c2)c1` reads -1.5%.

On to `O=C(COc1ccccc1Cl)NNC(=O)c1ccccn1`, for which the displacement stood at -13%. As for `CC(=O)N1CCN(c2ccc(C(=O)c3ccccc3)cc2F)CC1`, the figure is 0.4%. As for `COc1ccc(OCC(=O)Nc2ccc(OC)c(OC)c2)cc1`, the figure is -4.2%; as for `O=c1cc(=O)n(-c2ccccc2)c2ccccc12`, -0.3%; as for `Cc1nc(C)c(/C(O)=C/c2nc3ccccc3[nH]c2=O)s1`, 61.6%.

With `O=C(/C=C/c1ccc(-c2ccc([N+](=O)[O-])cc2)o1)c1cc2ccccc2o1`, the displacement is 190%. As for `CN1CCN(Cc2c(O)ccc3c4c(c(=O)oc23)CCC4)CC1`, the displacement was determined as -0.5%. The result for `CCOP(=O)(OCC)C(Nc1ccccc1)c1ccc2c(c1)OCO2` (stereo not given) reads 13.6%; that for `CCCCS(=O)CC(O)COC(C)C` (stereo not given), -1.5%; that for `Cc1ccc(S(=O)(=O)Oc2ccc(/C=C3\SC(=S)NC3=O)cc2)cc1`, -32.2%. As for `Cc1cccc(CN2CCN(Cc3ccncc3)CC2)c1`, the figure is -1.1%; as for `O=C(Nc1cccc(-c2nc3cc(Cl)ccc3o2)c1)c1ccc(Cl)cc1`, 0.2%. The result for `O=[N+]([O-])c1ccccc1C=Nc1cc2c(cc1Br)OCCO2` reads -4.8%; that for `O=C1ON=C(c2ccccc2)/C1=C/c1cccnc1`, -9.2%.

For `C=C(Br)Cn1c(C)nc2ccccc21`, the displacement was found to be 14.6%. The result for `Cc1ccc(-n2c(C)cc(C=C3C(=O)NC(=S)NC3=O)c2C)cc1C` reads 0.1%. In the case of `Cc1cc(Nc2ccc3c(c2)n(C)c(=O)n3C)n2c(nc3ccccc32)c1C#N`, the displacement was 22.5%.

For the compound `Cc1cc(/C=C2/C(=O)NC(=O)N(c3ccccc3)C2=O)c(C)n1-c1ccccc1`, the displacement was determined as 30.8%. The result for `Cc1ccc(-c2[nH]n3c(=O)c4c(nc3c2C)CCCC4)cc1` reads -2.2%; that for `CCCCCOC(=O)C1=C(C)NC(=O)NC1c1ccc(Br)cc1` (stereo not given), 8.5%. The result for `COc1ccc([N+](=O)[O-])cc1-c1ccc(/C=C2\C(=O)NC(=O)N(c3ccc(Cl)cc3)C2=O)o1` reads 25.1%; that for `Cn1c(=O)c(-c2ccccc2N)nc2ccccc21`, -5.4%; that for `Cc1ccc(N2C(=O)NC(=O)/C(=C\c3ccc(-c4ccc(C)c([N+](=O)[O-])c4)o3)C2=O)cc1`, 151%. In the case of `O=C(COc1ccc(Cl)cc1Cl)N1CCN(C(=O)COc2ccc(Cl)cc2Cl)CC1`, the displacement is 2%.

For the compound `COC(=O)c1ccc(/C=C2\N=C(c3ccc(C(C)(C)C)cc3)OC2=O)cc1`, the displacement stood at 11.1%. As for `COc1ccc(N2C(=O)NC(=O)/C(=C/c3ccc(-c4ccc(C(=O)O)cc4)o3)C2=O)cc1`, the figure is -10.9%; as for `O=C(NCCCc1ccccc1)C(F)(F)F`, 85.1%.

Consider `CCOC(=O)c1cc(-c2ccc(C=C3C(=O)N(C)C(=O)N(C)C3=O)o2)ccc1Cl`, for which the displacement stood at 111%. With `O=C(/C=C/c1ccc(Cl)cc1)Nc1ccc(-c2nc3ccccc3o2)c(O)c1`, the displacement was -0.3%. On to `O=C(/C=C/c1ccc(-c2cccc([N+](=O)[O-])c2)o1)c1ccc(F)cc1`, for which the displacement was found to be 3.4%. The result for `CCOC(=O)COc1ccc2cc(-c3nc4ccccc4[nH]3)c(=O)oc2c1` reads 7.3%; that for `Cc1ccccc1NC(=O)c1cc2ccccc2c(/C=N/n2cnnc2)c1O`, 109%; that for `Cc1cc(NCCCCO)n2c(nc3ccccc32)c1C#N`, 25.9%. As for `Cc1nc(SCC(=O)Nc2nnc(-c3ccccc3)s2)n[nH]1`, the figure is 11.9%; as for `N#Cc1c(-c2ccc(Br)cc2)cc(-c2ccc3c(c2)OCO3)c(C#N)c1N`, 4.5%; as for `COc1ccc(NC(=O)C2=C(C)NC(=O)NC2c2cccc(OC)c2)cc1` (stereo not given), -15.9%. As for `CCOC(=O)c1sc(NC(=O)COc2ccc(Cl)cc2C)c(C(=O)OCC)c1C`, the figure is -5.1%.

In the case of `NS(=O)(=O)c1ccc(NC(=O)COc2ccc3ccccc3c2)cc1`, the displacement was determined as 3%. In the case of `O=[N+]([O-])c1ccc(F)c(NS(=O)(=O)c2cc(Cl)ccc2Cl)c1`, the displacement is -1.9%. As to `CCN1C(=O)/C(=C\c2cn(CCOc3ccccc3C)c3ccccc23)SC1=S`, the displacement came to 127%. As for `CCOc1ccc2oc(-c3ccccc3)c(C(=O)O)c2c1`, the figure is 5.4%.

In the case of `Nc1ccc2nn(-c3ccc([N+](=O)[O-])cc3)nc2c1`, the displacement was -8.4%.

These data come from PubChem BioAssay AID1240 (Sanford-Burnham Center for Chemical Genomics, 2008).
